# Laboratory results as given in ChEMBL document CHEMBL1961873, “Compounds: GSK PKIS; Assays: Nanosyn kinase panel” (2012).
# How the values were obtained:
# [1] = target: T1, Inhibitor of nuclear factor kappa-B kinase subunit epsilon (Homo sapiens) (UniProt Q14164); settings: at 1 µM;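 further: reported values are averaged percent inhibition figures against human IKKε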
# T1 sequence (whole entry): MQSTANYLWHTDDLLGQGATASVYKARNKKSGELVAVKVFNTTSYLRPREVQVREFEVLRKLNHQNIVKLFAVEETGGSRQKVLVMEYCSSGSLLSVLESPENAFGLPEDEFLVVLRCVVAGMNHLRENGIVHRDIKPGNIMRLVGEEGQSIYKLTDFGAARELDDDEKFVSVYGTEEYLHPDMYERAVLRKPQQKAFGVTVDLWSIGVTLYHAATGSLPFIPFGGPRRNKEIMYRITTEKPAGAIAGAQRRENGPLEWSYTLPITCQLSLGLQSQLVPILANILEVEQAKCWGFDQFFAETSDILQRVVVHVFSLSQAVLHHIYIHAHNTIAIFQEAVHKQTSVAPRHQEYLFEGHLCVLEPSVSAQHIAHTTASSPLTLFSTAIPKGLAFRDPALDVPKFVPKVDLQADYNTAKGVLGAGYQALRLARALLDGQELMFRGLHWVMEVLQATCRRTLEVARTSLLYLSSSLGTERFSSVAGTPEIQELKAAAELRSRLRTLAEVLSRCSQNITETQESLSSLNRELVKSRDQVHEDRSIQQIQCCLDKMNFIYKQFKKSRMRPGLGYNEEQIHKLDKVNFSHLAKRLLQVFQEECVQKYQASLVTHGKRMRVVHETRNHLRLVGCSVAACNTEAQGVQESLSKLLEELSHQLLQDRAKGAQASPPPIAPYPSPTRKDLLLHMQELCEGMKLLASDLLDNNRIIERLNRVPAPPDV
# [2] = target: T2, Serine/threonine-protein kinase Nek1 (Homo sapiens) (UniProt Q96PY6); settings: at 0.1 µM
# T2 sequence (whole entry): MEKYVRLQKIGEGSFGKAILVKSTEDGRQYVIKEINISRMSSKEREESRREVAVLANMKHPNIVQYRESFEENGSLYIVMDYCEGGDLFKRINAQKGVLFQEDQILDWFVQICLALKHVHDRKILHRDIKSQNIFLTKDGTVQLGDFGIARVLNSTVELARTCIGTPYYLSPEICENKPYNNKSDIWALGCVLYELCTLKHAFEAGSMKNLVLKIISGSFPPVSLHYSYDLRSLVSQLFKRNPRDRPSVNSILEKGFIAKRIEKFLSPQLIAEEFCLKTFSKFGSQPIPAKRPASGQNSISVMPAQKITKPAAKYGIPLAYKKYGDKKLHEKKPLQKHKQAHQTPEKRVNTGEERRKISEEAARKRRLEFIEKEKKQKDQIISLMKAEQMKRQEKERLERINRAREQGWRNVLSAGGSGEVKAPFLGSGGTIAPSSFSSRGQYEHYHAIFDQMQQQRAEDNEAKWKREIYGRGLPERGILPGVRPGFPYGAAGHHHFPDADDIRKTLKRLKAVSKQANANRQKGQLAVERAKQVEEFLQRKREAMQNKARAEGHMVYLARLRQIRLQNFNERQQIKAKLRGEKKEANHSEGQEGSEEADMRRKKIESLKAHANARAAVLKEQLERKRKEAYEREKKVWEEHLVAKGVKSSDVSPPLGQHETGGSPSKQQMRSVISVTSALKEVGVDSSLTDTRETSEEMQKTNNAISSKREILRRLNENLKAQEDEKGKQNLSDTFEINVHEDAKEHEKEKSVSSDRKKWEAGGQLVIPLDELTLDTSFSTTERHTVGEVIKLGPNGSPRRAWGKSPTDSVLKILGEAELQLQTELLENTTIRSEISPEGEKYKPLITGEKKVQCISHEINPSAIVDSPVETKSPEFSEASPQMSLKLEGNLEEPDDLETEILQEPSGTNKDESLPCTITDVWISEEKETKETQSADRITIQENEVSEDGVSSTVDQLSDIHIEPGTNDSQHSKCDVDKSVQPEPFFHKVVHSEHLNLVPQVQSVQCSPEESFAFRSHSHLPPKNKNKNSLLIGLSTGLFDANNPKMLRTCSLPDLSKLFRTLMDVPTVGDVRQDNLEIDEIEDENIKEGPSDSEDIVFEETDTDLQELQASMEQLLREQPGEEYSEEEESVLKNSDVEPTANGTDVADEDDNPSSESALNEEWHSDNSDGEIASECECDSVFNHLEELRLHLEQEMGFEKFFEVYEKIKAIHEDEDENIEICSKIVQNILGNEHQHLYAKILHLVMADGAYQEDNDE
# [3] = target: T2, Serine/threonine-protein kinase Nek1 (Homo sapiens); settings: at 1 µM
# [4] = target: T3, Serine/threonine-protein kinase Nek2 (Homo sapiens) (UniProt P51955); settings: at 0.1 µM
# T3 sequence (whole entry): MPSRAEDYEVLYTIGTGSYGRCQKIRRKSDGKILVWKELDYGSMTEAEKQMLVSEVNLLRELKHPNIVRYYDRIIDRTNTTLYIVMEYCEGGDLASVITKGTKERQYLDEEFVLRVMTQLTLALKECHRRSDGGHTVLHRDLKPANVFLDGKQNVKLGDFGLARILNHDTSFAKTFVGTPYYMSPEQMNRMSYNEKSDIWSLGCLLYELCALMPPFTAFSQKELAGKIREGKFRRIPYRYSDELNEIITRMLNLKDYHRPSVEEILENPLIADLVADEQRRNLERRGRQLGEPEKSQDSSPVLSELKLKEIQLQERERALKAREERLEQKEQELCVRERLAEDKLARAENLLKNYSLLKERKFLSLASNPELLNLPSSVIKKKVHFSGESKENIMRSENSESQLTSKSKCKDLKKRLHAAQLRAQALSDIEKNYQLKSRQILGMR
# [5] = target: T3, Serine/threonine-protein kinase Nek2 (Homo sapiens); settings: at 1 µM
# [6] = target: Serine/threonine-protein kinase Nek6 (Homo sapiens) (UniProt Q9HC98); settings: at 0.1 µM
# Chain of Serine/threonine-protein kinase Nek6 (Homo sapiens) (Q9HC98 whole entry): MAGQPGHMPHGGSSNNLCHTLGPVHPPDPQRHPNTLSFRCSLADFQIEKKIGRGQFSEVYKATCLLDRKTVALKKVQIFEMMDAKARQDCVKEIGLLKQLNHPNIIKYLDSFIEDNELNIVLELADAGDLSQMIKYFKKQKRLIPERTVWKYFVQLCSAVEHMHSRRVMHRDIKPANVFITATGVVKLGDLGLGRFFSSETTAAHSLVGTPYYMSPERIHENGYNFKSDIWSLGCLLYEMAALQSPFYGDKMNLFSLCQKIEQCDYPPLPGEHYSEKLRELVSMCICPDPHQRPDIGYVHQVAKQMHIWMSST
# [7] = target: Serine/threonine-protein kinase Nek6 (Homo sapiens) (UniProt Q9HC98); settings: at 1 µM
# [8] = target: Serine/threonine-protein kinase Nek7 (Homo sapiens) (UniProt Q8TDX7); settings: at 0.1 µM
# Chain of Serine/threonine-protein kinase Nek7 (Homo sapiens) (Q8TDX7 whole entry, looked up): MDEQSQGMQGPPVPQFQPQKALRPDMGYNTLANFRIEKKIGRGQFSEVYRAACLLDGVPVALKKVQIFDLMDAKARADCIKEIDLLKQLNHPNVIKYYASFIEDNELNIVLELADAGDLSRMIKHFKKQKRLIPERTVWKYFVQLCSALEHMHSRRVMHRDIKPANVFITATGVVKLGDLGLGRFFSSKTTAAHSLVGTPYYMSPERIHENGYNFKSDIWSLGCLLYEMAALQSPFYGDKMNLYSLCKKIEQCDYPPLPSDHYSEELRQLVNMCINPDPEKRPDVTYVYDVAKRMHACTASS
# [9] = target: Serine/threonine-protein kinase Nek7 (Homo sapiens) (UniProt Q8TDX7); settings: at 1 µM
# [10] = target: T4, Serine/threonine-protein kinase Nek9 (Homo sapiens) (UniProt Q8TD19); settings: at 0.1 µM
# T4 sequence (whole entry): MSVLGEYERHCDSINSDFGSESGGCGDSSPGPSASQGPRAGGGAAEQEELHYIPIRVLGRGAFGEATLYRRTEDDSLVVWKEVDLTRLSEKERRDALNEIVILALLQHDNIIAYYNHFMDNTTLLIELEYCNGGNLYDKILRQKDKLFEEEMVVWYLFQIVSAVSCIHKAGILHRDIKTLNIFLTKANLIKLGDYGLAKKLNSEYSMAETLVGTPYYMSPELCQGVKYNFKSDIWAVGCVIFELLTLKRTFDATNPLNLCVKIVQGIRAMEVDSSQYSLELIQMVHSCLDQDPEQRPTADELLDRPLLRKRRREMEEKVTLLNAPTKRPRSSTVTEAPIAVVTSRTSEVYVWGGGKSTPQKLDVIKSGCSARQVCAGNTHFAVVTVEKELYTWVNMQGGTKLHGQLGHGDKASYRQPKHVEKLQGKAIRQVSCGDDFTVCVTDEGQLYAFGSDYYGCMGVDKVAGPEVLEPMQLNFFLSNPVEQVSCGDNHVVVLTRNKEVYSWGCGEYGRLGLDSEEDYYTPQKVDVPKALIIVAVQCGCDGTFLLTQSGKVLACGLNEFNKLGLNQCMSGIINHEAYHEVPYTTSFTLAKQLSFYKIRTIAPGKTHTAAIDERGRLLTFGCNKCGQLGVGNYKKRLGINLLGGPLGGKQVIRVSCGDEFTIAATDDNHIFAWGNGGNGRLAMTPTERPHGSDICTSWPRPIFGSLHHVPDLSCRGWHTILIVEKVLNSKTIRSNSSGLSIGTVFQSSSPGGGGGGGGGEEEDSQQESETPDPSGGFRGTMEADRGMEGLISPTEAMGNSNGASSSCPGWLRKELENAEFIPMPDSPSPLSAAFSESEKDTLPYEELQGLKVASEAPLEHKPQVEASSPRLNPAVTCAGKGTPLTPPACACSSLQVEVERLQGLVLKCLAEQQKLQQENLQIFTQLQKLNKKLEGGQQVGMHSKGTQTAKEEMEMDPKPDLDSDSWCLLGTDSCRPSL
# [11] = target: T4, Serine/threonine-protein kinase Nek9 (Homo sapiens); settings: at 1 µM
# [12] = target: Serine/threonine-protein kinase PLK1 (Homo sapiens) (UniProt P53350); settings: at 0.1 µM
# Chain of Serine/threonine-protein kinase PLK1 (Homo sapiens) (P53350 whole entry): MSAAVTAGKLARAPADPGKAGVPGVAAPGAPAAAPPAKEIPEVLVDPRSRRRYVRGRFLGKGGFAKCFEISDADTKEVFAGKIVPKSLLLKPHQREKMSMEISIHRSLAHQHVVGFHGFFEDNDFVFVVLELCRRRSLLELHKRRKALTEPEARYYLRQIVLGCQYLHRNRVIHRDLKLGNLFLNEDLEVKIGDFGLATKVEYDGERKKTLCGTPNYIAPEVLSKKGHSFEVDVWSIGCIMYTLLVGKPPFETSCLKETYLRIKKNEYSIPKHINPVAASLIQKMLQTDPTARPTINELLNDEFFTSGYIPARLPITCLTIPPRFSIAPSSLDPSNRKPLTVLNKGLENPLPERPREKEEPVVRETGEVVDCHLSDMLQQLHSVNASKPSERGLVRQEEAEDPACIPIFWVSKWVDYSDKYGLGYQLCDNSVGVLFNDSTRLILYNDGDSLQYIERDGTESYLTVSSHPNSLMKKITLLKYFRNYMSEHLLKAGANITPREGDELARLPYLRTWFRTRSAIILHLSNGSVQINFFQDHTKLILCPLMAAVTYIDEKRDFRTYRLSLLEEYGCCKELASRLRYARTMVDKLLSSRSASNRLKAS
# [13] = target: Serine/threonine-protein kinase PLK1 (Homo sapiens) (UniProt P53350); settings: at 1 µM
# [14] = target: T5, Dual specificity protein kinase TTK (Homo sapiens) (UniProt P33981); settings: at 0.1 µM
# T5 sequence (whole entry): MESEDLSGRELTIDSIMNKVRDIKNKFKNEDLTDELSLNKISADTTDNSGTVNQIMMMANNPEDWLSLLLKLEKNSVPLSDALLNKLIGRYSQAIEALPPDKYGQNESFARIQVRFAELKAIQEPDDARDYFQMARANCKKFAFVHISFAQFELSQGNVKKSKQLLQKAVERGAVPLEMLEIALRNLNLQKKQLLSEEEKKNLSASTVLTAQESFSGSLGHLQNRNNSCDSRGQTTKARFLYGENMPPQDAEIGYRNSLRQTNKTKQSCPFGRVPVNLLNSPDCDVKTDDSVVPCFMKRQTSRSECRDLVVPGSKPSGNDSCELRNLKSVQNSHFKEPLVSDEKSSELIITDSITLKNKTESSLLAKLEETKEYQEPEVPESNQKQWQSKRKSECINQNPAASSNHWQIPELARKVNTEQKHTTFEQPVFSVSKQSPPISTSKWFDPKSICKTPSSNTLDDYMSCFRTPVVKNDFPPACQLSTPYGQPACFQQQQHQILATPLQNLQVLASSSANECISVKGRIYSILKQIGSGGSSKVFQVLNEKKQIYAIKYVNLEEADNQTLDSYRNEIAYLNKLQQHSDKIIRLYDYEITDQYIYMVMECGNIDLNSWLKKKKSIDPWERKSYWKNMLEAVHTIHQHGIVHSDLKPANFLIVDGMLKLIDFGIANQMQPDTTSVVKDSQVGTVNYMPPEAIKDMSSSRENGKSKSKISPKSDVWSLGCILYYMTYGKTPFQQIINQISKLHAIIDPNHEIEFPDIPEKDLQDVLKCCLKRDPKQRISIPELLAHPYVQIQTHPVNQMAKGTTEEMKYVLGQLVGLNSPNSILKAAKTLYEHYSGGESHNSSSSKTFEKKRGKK
# [15] = test system: T6, Receptor-type tyrosine-protein kinase FLT3 (Homo sapiens), P36888 [D835Y]; settings: at 1 µM
# T6 sequence (whole entry): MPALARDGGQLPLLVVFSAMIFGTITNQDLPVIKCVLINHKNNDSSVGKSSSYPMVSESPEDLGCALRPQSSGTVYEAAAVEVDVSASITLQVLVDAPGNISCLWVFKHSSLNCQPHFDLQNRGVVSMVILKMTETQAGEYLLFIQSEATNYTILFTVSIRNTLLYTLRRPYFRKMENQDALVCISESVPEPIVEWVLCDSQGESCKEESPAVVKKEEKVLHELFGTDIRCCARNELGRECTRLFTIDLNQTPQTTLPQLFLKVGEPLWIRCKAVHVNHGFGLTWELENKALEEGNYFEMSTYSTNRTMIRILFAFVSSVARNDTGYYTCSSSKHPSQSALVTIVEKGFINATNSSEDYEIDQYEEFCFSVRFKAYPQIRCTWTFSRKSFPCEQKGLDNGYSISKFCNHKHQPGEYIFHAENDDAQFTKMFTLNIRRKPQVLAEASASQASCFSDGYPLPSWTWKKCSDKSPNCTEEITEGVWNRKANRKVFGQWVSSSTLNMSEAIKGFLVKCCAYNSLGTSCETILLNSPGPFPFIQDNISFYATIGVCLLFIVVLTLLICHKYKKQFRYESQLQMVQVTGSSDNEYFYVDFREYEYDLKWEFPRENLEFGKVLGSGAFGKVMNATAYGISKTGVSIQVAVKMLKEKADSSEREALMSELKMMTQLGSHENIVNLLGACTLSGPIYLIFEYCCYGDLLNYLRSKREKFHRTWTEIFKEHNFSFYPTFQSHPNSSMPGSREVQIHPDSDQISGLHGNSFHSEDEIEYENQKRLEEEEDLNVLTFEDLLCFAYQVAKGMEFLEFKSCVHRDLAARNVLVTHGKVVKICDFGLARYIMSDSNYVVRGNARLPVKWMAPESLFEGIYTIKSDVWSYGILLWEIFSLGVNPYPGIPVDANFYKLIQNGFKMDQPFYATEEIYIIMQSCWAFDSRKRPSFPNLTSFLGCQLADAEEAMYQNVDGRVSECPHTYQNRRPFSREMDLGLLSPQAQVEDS
# [16] = target: Vascular endothelial growth factor receptor 3 (Homo sapiens) (UniProt P35916); settings: at 0.1 µM
# Chain of Vascular endothelial growth factor receptor 3 (Homo sapiens) (P35916 whole entry): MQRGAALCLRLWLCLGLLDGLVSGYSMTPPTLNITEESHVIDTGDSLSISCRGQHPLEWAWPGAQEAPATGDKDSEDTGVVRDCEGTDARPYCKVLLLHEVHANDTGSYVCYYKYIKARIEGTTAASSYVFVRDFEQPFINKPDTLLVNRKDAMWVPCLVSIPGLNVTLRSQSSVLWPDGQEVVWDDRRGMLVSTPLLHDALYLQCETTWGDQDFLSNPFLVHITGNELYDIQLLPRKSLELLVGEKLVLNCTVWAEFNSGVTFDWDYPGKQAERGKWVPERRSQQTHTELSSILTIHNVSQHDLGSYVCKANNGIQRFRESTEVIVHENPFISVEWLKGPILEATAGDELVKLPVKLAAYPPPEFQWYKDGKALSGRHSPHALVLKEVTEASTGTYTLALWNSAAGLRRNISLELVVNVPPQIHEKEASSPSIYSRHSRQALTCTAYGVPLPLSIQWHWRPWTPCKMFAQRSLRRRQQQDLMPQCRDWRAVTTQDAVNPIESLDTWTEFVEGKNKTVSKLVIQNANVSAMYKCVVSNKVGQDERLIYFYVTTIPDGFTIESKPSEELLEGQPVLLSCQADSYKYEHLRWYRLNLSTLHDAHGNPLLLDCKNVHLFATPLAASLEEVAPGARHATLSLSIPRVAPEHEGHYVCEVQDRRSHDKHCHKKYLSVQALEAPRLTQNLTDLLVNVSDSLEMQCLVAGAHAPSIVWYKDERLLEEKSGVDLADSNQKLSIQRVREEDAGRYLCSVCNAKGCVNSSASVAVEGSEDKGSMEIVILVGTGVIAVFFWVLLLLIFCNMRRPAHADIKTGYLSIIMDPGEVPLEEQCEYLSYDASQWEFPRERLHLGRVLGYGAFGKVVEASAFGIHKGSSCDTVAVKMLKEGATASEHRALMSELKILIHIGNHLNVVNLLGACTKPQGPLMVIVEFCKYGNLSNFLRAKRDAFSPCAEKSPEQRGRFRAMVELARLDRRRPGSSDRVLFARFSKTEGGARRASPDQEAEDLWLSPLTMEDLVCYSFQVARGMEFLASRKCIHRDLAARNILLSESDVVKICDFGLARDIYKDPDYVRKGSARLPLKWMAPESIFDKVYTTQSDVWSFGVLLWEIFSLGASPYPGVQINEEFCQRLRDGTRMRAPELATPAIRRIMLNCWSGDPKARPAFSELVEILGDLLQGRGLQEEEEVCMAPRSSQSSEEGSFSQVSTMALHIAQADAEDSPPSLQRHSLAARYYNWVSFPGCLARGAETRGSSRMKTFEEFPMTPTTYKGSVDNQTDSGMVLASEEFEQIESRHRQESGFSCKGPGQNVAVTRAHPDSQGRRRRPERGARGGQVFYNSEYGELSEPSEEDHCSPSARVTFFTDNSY
# [17] = target: Vascular endothelial growth factor receptor 3 (Homo sapiens) (UniProt P35916); settings: at 1 µM
# [18] = target: Macrophage colony-stimulating factor 1 receptor (Homo sapiens) (UniProt P07333); settings: at 0.1 µM
# Chain of Macrophage colony-stimulating factor 1 receptor (Homo sapiens) (P07333 whole entry): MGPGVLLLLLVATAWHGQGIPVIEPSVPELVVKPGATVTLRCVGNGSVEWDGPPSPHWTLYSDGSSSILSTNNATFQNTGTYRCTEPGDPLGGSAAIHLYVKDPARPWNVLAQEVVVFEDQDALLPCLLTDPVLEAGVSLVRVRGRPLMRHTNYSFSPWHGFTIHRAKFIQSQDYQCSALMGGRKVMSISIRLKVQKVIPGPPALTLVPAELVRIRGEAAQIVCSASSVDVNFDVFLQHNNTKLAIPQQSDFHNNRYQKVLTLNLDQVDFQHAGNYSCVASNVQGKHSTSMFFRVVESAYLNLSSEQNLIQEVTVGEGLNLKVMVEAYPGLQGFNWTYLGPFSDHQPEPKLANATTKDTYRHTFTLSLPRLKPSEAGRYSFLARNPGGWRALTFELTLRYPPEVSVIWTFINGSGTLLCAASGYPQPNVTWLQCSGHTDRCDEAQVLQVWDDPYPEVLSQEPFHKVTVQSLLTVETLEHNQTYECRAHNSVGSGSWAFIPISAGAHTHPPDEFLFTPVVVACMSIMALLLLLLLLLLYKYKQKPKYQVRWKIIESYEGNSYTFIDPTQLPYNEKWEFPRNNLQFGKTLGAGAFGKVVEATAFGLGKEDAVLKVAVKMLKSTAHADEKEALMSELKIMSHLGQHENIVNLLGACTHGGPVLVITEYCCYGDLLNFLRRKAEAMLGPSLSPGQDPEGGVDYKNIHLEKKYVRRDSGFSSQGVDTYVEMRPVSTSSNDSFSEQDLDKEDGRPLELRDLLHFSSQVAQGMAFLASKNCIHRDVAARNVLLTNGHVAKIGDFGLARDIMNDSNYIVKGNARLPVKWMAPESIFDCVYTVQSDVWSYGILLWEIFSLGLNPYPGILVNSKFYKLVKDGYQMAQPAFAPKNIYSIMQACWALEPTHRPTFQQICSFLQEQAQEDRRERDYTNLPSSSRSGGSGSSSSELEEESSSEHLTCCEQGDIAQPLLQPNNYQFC
# [19] = target: Macrophage colony-stimulating factor 1 receptor (Homo sapiens) (UniProt P07333); settings: at 1 µM
# [20] = target: Tyrosine-protein kinase Fyn (Homo sapiens) (UniProt P06241); settings: at 0.1 µM
# Chain of Tyrosine-protein kinase Fyn (Homo sapiens) (P06241 2-537 limits assumed): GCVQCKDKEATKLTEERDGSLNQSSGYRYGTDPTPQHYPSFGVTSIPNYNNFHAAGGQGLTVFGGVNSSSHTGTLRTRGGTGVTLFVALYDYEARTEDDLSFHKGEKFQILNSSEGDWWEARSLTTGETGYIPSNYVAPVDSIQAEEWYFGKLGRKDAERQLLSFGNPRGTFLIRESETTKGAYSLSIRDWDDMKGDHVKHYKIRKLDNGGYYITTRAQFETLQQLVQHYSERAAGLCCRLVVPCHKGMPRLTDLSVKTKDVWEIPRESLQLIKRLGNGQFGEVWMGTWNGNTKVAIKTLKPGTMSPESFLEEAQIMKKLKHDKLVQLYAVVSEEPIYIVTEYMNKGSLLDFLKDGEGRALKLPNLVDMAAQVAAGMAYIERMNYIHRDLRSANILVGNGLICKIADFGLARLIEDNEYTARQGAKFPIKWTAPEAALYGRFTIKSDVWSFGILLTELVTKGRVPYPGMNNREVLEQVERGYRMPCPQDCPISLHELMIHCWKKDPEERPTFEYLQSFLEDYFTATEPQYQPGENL
Structure (SMILES),inhibition [1],inhibition [2],inhibition [3],inhibition [4],inhibition [5],inhibition [6],inhibition [7],inhibition [8],inhibition [9],inhibition [10],inhibition [11],inhibition [12],inhibition [13],inhibition [14],inhibition [15],inhibition [16],inhibition [17],inhibition [18],inhibition [19],inhibition [20]
c1ccc(-c2nc3n(c2-c2ccc4c(c2)OCO4)CCC3)nc1,1.63%,2.25%,1.34%,2.03%,3.36%,1.4%,-0.68%,4.7%,3.16%,4.73%,0.13%,1.59%,1.37%,4.41%,4.03%,13.3%,15.8%,4.57%,1.74%,1.85%
O=C(Nc1n[nH]c2cc(-c3ccc(F)cc3)ccc12)C1CC1,3.59%,2.65%,1.94%,4.38%,4.67%,0.6%,2.6%,5.51%,3%,8.59%,6.43%,2.87%,1.93%,6.08%,1.98%,1.27%,1.78%,1.64%,1.6%,2.62%
Cc1cccc(Nc2ncc(-c3ccccc3)o2)c1,6.48%,4.04%,3.56%,3.46%,3.62%,0.75%,2.04%,2.47%,4.58%,8.57%,4.73%,2.24%,6.33%,6.38%,18.6%,5.49%,9.11%,9.54%,25.7%,3.07%
Nc1ncc(-c2cccc(S(N)(=O)=O)c2)c2scc(-c3ccc(F)c(Cl)c3)c12,6.28%,1.83%,3.98%,4.7%,4.74%,2.28%,3.81%,3.41%,-0.15%,5.04%,-0.67%,4.55%,2.5%,5.8%,-1.46%,5.73%,12.6%,6.9%,43.7%,7.81%
